PINK1 expr mod: PINK1 expression modulation; PINK1 immunofluorescence, high-content cytometry, 24 h; Potency, µM (doses to about 76.6 µM), most hits filed as activators; actives 0.2% (n = 410,000); AID 624263; active = well fitted activation curve with a large enough effect; inconclusive = small, poorly fitted or top-dose-only effect; cell line not stated here; also: nearly all actives have a fitted effect of over 65% in size
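Stable cell line treated 24 h with compounds at 5 concentrations (CCCP controls), then fixed and immunostained for PINK1 plus nuclear and cell stains; PINK1 immunofluorescence quantified by laser-scanning microplate cytometry.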
VP16 counter: Gal4-VP16 reporter inhibition counter-screen | Potency, µM (titrated, usually from 53.6 µM), hits mostly inhibitors | Drosophila S2 Gal4-VP16 UAS-luciferase, luminescence, 20 h | actives 3.5% (n = 310,000);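 also: Gal4-VP16 expression switched on by copper sulfate through the metallothionein promoter; nearly all actives have a fitted effect of over 50% in size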
ClpP mod: qHTS Assay for Activators of ClpP. ATP-dependent Clp protease proteolytic subunit (Bacillus subtilis (strain 168)), P80244. purified B. subtilis ClpP, FRET peptide cleavage, 20 min. Potency, µM (top dose mostly 57.5 µM). actives 1.9% (n = 340,000). AID 651965, 2013; active = well fitted falling curve with a large enough effect; inconclusive = small, poorly fitted or top-dose-only effect; inactive = no such curve, though single readings can be large or run the other way; also: the source files actives as falling curves though it sought activators and does not explain the sign; nearly all actives have a fitted effect of over 65% in size
Target sequence (P80244 whole entry, looked up): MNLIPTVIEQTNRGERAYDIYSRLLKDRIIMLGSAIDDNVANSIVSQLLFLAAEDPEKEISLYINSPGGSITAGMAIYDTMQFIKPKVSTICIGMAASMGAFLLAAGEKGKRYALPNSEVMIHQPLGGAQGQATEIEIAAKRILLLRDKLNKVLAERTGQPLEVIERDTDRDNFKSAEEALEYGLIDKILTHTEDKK
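FRET quenching reversal measured ClpP activation: 10 microg/mL B. subtilis ClpP at pH 8 with the FRET-FV decapeptide, read at 430 nm after 320 nm excitation. The 20-min minus 0-min signal was scaled between DMSO/no-enzyme wells and ADEP (5.8 microM final).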
Sfp PPTase inh: blocks B. subtilis Sfp PPTase activity; Q9F4F7; Potency, µM, usual class: inhibitors; actives 3.5% (n = 310,000); Biochemical Sfp PPTase activity, qHTS;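 also: the enzyme is Sfp with the accession as filed and its product quenches rhodamine fluorescence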
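Buffer: 50 mM Hepes-Na pH 7.6, 10 mM MgCl2, 0.01% Nonidet P-40, 0.01% BSA. Enzyme 15 nM, pre-exposed to compound 15 min; substrates then added and fluorescence change tracked over 30 min.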
Epigenetic derep: regulators of epigenetic silencing causing reporter derepression in mouse cells; murine LDR cells, GFP reporter derepression, 30 h; Potency, µM (series often up to 53.9 µM), most hits filed as activators; actives 0.2% (n = 280,000); also: nearly all actives have a fitted effect of over 60% in size
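Readout is the number of GFP-expressing murine LDR cells, counted by cytometry following washing. Cells were treated with compound for 30 h at 37 C; the stably integrated CMV-GFP locus is normally silent.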
RORgamma inh: inhibitors of mouse ROR gamma transcriptional activity; P51450; Drosophila S2 Gal4-RORgamma UAS-luciferase reporter, 20 h; Potency, µM (doses to about 53.6 µM), actives largely listed as inhibitors; actives 5.4% (n = 310,000); AID 2551; also: nearly all actives have a fitted effect of over 60% in size
Target sequence (P51450 whole entry, looked up, the tested form may be a part): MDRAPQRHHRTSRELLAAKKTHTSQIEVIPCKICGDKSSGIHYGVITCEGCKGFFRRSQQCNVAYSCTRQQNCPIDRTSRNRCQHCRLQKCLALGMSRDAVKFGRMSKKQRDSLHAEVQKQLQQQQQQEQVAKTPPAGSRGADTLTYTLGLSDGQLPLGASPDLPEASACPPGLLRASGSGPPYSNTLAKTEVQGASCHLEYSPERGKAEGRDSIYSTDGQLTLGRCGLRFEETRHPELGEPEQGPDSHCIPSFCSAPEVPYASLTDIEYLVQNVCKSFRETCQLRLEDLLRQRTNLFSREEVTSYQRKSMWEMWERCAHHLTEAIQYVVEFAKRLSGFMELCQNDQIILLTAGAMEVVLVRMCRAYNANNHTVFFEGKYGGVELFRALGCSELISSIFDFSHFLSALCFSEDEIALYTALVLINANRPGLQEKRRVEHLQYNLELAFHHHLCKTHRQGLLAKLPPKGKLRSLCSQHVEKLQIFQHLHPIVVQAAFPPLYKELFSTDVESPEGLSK
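Schneider cells (Drosophila), stable Gal4 DBD–ROR gamma + UAS-luc; 1 hr cmpd preincubation; Cu2+ induction 700 uM final; 20 hr ambient; luminescence.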
Hits are given with their value; 0 = inactive; ? = inconclusive; - = no result given; [ ] = remark or other dose. Hits are enriched below; roughly 8.1% of the tested compounds scored in any of these assays. Unless noted, calls follow the shape of the dose curve; as a rule, active = well fitted curve in the direction sought with a large enough effect; inconclusive = small, poorly fitted or top-dose-only effect, or another doubt; inactive = no such curve, though single readings can be large; an effect the other way counts as inactive or inconclusive.

SMILES | PINK1 expr mod | VP16 counter | ClpP mod | Sfp PPTase inh | Epigenetic derep | RORgamma inh
Cc1ccccc1NC(=S)N(C)Cc1cccs1 | 0 | 0 | 0 | 0 | 0 | ?
N#Cc1c(/N=C/c2ccco2)oc(-c2ccccc2)c1-c1ccccc1 | 0 | 0 | ? | 0 | 0 | 0
C/C(CCc1ccc2c(c1)OCO2)=N\N=C(/N)SC1CC(=O)N(c2ccc(Cl)cc2)C1=O (centres undefined) | - | ? | 0 | 56µM | 0 | 8.9µM
O=C(Nc1cccc(-c2ccc(N3CCCCC3)nn2)c1)c1ccc(Br)o1 | 0 | - | 0 | - | - | -
Cn1c(COc2ccc(Br)cc2)nnc1SC1CCc2ccccc2C1=O (centres undefined) | 0 | ? | 0 | 50µM | 0 | 22µM
c1ccc(-c2csc3ncnc(N4CCN(Cc5ccc6c(c5)OCO6)CC4)c23)cc1 | 0 | 0 | 0 | 0 | - | 0
O=C(CC(Nc1ccc(Cl)cc1Cl)C(=O)O)c1ccccc1 (centres undefined) | 0 | ? | 0 | 14µM | 0 | 13µM
O=C(Nc1ccc(-c2nc3cc(Cl)ccc3c(=O)o2)cc1)c1ccco1 | 0 | 0 | 0 | 0 | 0 | 0
S=C(Nc1ccc(Cl)cc1)N1CCCCC1 | 0 | ? | ? | 0 | 0 | 10µM
Cn1c(=O)c(C(=S)NC(=O)C2CC2)c(N)n(Cc2ccccc2)c1=O | - | 1µM | - | 0 | ? | 1.3µM
CCNc1nc2c(c(=O)n(C)c(=O)n2C)n1Cc1ccc(Cl)cc1 | 0 | 4.5µM | 0 | 0 | - | ?
Cc1cc(C)nc(Sc2ccc([N+](=O)[O-])cc2[N+](=O)[O-])n1 | 0 | ? | 0 | 0 | 0 | 8.91µM
O=c1[nH]c2ccccc2nc1/C=C(\O)c1cccs1 | ? | 0 | - | 0 | 22µM | 0
O=C(CCl)N(c1ccccc1)C1CCCCC1 | 0 | 3.5µM | 0 | 0 | 0 | 0.71µM
NS(=O)(=O)c1ccc(CCNC(=O)Cn2c(-c3cccs3)cc3ccccc32)cc1 | 0 | - | 35µM | - | 0 | -
O=C(N/N=C\c1cc(Br)ccc1O)c1ccc(S(=O)(=O)N2CCCCC2)cc1 | 0 | 3.98µM | 0 | 0 | ? | 3.55µM
CCC(=O)NC(c1cccs1)c1cc(Cl)c2cccnc2c1O (centres undefined) | 0 | 0 | 0 | 0 | 0 | 0
O=C(Nc1ccn(Cc2ccc(Cl)cc2)n1)c1ccc2c(c1)OCO2 | 0 | 0 | 0 | 0 | 0 | 0
COc1ccc(-n2c(=S)[nH]c3ccccc32)cc1 | 0 | 20µM | 0 | 45µM | 0 | 4.5µM
O=C(Cn1cc(C(=S)N2CCOCC2)c2ccccc21)N1CCOCC1 | 0 | 0 | 0 | 0 | 0 | 0
Cc1ccc(CS(=O)(=O)c2cn(CC(=O)N3CCOCC3)c3ccccc23)cc1 | 0 | ? | 0 | 56.2µM | - | 0
COC(=O)c1ccccc1-c1cc(C)cc2c1OC(CNC(=O)C1CCCO1)C2 (centres undefined) | 0 | - | - | - | - | -
Cc1ccc(C)c(Cn2nnc3c(=O)[nH]c(C4CCCN(C(=O)C5CCCCC5)C4)nc32)c1 (centres undefined) | 0 | 0 | 0 | 50µM | 0 | 0
CC(=O)c1cc2c(cc1NC(=O)C1CN(C(C)=O)c3ccccc3O1)OCO2 (centres undefined) | 0 | - | 20µM | - | - | -
COc1cc2c(cc1OC)-c1nnc(-c3ccco3)n1C1(CCCC1)C2 | 0 | 0 | 32µM | 0 | 0 | 0
SMILES | PINK1 expr mod | VP16 counter | ClpP mod | Sfp PPTase inh | Epigenetic derep | RORgamma inh
COc1cccc(NC(=O)Nc2ccc(Cc3ccncc3)cc2)c1 | 0 | ? | 0 | 0 | 0 | ?
Cn1c(=O)n(C)c2cc(N3CCOCC3)c(NS(=O)(=O)c3ccc(Br)cc3)cc21 | 0 | - | 0 | - | 0 | -
N=C1S/C(=C\c2ccc(-c3cccc(Cl)c3)o2)C(=O)N1c1nccs1 | 0 | 0 | 0 | 35.5µM | ? | 0.141µM
CN1CCN(c2cc(-c3ccc4ccccc4c3)nc3ccnn23)CC1 | 44.7µM | - | 0 | - | - | -
COc1ccc(C2C(C#N)=C(SCC(=O)Nc3ccc(C)cc3)NC3=C2C(=O)CC(C)(C)C3)cc1 (centres undefined) | 0 | 0 | 22µM | ? | 0 | 0
COC(=O)CCCCCn1c(-c2ccccc2)cn2c3c(=O)n(C)c(=O)n(C)c3nc12 | 0 | - | 0 | - | 0 | -
CCOC(=O)c1c(C)[nH]c(N=Nc2ccccc2)c1C | 0 | ? | 0 | 0 | 0 | ?
O=C(/C=C/c1ccco1)N(c1ccccn1)c1ccccn1 | 0 | 0 | - | 40µM | 0 | 0
c1ccc(-c2cn(-c3ccccc3)c3ncnc(N4CCN(c5ccccc5)CC4)c23)cc1 | 0 | - | 0 | - | 0 | -
CCC(C)(C)NC(=O)C1CCC(CNS(=O)(=O)c2ccc3c(c2)CC(C)N3C(C)=O)CC1 (centres undefined) | 0 | - | 0 | - | 0 | -
CC(C)(C)C1CCc2c(C(=O)NNC(=O)/C=C/C(=O)O)csc2C1 (centres undefined) | 0 | 14.1µM | 0 | ? | 0 | ?
CCc1ccc(CNCc2c(C(=O)O)n(Cc3cccc(F)c3)c3cc(OC)ccc23)cc1 | 0 | - | 0 | - | 0 | -
C=C(C)C(O)/C=C/c1ccc(C)cc1 (centres undefined) | - | 0[10 µM] | - | 0 | 0[10.1 µM] | 0[10 µM]
Cc1nn2c(=O)cc(COC(=O)C(c3ccccc3)c3ccccc3)nc2s1 | 0 | - | 0 | - | 0 | -
CN1N/C(=C\c2ccccc2)N=C2C(=O)N(C)C(=O)N=C21 | 0 | - | 0 | - | - | -
COc1ccc(Cl)cc1NC(=O)CN1c2ccccc2S(=O)(=O)c2ccccc21 | 0 | - | ? | - | 0 | -
CC(=O)Nc1ccc(C(=O)N/N=C/c2cc(Br)cc(Br)c2O)cc1 | 0 | 0 | - | 0 | 0 | 5µM
CC(=O)NCc1ccc(C(=O)CCl)s1 | 0 | 7.08µM | - | 0 | ? | 11.2µM
COc1ccc(NCc2cc3cc4c(cc3n(CC(=O)Nc3cc(C)cc(C)c3)c2=O)OCO4)cc1 | 0 | - | 0 | - | 0 | -
C=C(C)Cn1c(CCNC(=O)C(C)C)nc2ccccc21 | 0 | 0 | 0 | 0 | 0 | 0
Cc1ccc(C#N)c(SCc2ccccc2F)n1 | 0 | 0 | - | 0 | 0 | 0
CC(C)Cn1c(C(C)C)nc([N+](=O)[O-])c1Sc1ccc(Cl)cn1 | 0 | 0 | 0 | 0 | 0 | 0
Cc1nn(CC(=O)N2CCC(N3CCCCC3)CC2)c(=O)c2c1sc1ccccc12 | 0 | 0 | 0 | 0 | - | 0
CCC1(C)NC(c2ccc3c(c2)OCO3)=CC(c2ccccc2O)N1 (centres undefined) | 0 | - | 0 | - | - | -
CCN(CC)c1ccc(S(=O)(=O)N2CCOCC2)cc1NC(=O)CN1CCc2ccccc2C1 | 0 | 0[10 µM] | - | 0 | 0 | 3.16µM
Cc1c(Cl)cccc1NC(=O)NCc1ccc(F)cc1 | 0 | 0 | 0 | 0 | 0 | 0
CCn1c(=O)c2c3c(sc2n2cnnc12)CCC3 | 0 | 0 | 0 | 0 | 0 | 0
CC1(c2ccc([N+](=O)[O-])cc2)Nc2ccccc2S1 (centres undefined) | 0 | 0 | 0 | 50.1µM | - | 0
Cc1cc(C)c2cc(C#N)c(NCCOC(=O)c3ccccc3C)nc2c1 | 0 | 0 | 28.2µM | 0 | 0 | 0
